Test results taken from PubChem BioAssay AID2685 (National Center for Advancing Translational Sciences (NCATS), 2010).
Out of some 320,000 compounds screened, about 2,100 (0.66%) were called active. Another 53% or so got no clear call; they are omitted. Calls follow the shape of the dose curve; as a rule, active = well fitted inhibition curve with a large enough effect in the signal ratio, with a control signal flat (not every such curve was filed as active); inconclusive = small, poorly fitted or top-dose-only effect, or effect the other way, or a change in a side signal; inactive = flat fitted curve, though single readings scatter; the % refers to the signal ratio. The sample as a whole holds a higher share of actives than the screen did.

Assay: qHTS Assay for Lipid Storage Modulators in Drosophila S3 Cells;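 as to cell number change: cells counted by Cell Tracker Red CMTPX staining in the red channel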; as to lipid storage change, negative = inhibition: % is scaled to controls: 0 for no effect and ±100 for the full control effect
Details: BODIPY lipid droplet fluorescence, 18-24 h, cells fed with added oleic acid; cell number change: measured here: cell count max response; series mostly up to 46.1 µM
Source text: NIH Molecular Libraries Probe Production Centers Network [MLPCN] NIH Chemical Genomics Center [NCGC] MLPCN Grant: 1 R03 MH085686-01 Assay Submitter (PI): Beller, Mathias; Max-Planck-Institut fur Biophysikalische Chemie NCGC Assay Overview: Storing lipids as a reservoir for energy or the anabolism of elementary metabolites is a common feature of probably all cells and is conserved from bacteria to humans. The universal cellular lipid storage organelle is the so-called lipid storage droplet (LD). Although ubiquitous, LDs share a simple structure composed of a hydrophobic core that harbors the storage lipids, which is shielded by a droplet-specific phospholipid monolayer to which proteins are attached. The current model of LD biogenesis involves an incorporation of the lipid core into the membrane leaflets of the endoplasmic reticulum (ER) followed by a subsequent budding-like maturation of a LD, which ultimately pinches off. Once released, LD volume can increase by localized lipogenesis or fusion of existing droplet. Storage lipids are re-mobilized enzymatically by lipase activity. Lipase regulation in the adipocyte is heavily studied and involves multiple components including catecholamine signaling, the LD-associated proteins Perilipin and comparative gene identification (CGI-58) and at least two lipases named hormone sensitive lipase (HSL) and adipocyte triglyceride lipase (ATGL). LD regulation outside of the adipocyte is poorly understood and only few components are known. However, there is an urgent need to learn more about ectopic fat depots as mislocalized storage of lipids, for example in the liver or muscle, is an eminent health problem associated with insulin resistance or the metabolic syndrome. We developed a laser-scanning cytometer assay to enable 1,536-well screening and combined the results of the small molecules screen with an RNAi database based on lipid storage.
Triacsin C (Sigma-Aldrich T-4540), an inhibitor of long-chain fatty acyl CoA synthetase that blocks synthesis of triglycerides, was used as a positive control for lipid under-storage. A total of 23 nL of compound solution of different concentrations were transferred to the assay plates using a Kalypsys pin tool equipped with a 1,536-pin array containing 10-nL slotted pins (FP1S10, 0.457-mm diameter, 50.8 mm long; V&P Scientific). One microliter of oleic acid (400 uM) was added, and the plate was lidded with stainless steel rubber gasket lined lids containing pinholes. […] Fluorescence was detected by excitation of the fluorophores with a 488-nm laser on an Acumen Explorer (TTP Lab Tech). The total intensity in channel 2 (500-530 nm) reflected lipid droplet accumulation. Cells were detected using channel 3 (575-640 nm) with 5-um width and 100-um depth filters. The ratio of the number of objects in PMT channel 2 over the number of objects in PMT channel 3 was also calculated. Percent activity was computed relative to an internal control (100% inhibited lipid droplet deposition due to the presence of 20 uM Triacsin C), which was added to 32 wells/plate.
Potency is read from the fitted curve at half-maximal effect.

Row | Structure (SMILES) | Potency | cell number change | lipid storage change, negative = inhibition
1 | CCOC(=O)c1cc(CC)sc1NC(=O)CN1CCN(C(=O)C2CCCO2)CC1 (stereo unspecified) | inactive | -6.11% | 
2 | COc1ccc(CNC(=O)CN2C(=O)NC(C)(c3ccc(C(C)(C)C)cc3)C2=O)cc1 (stereo unspecified) | inactive | 5.69% | 
3 | CC(C)CCNC(=O)C(C)N(Cc1ccc(F)cc1)C(=O)c1ccc(CN2CCOCC2)o1 (stereo unspecified) | inactive | -9.3% | 
4 | CCN(CC)C(=O)CSc1nc(C)cc(C)n1 | inactive | -1.44% | 
5 | CSCC[C@H](NC(=O)Nc1cccc(C(F)(F)F)c1)C(=O)O | 14.6 µM (active) | -1.65% | 
6 | CCOc1ccc(CNc2ccc(N3CCCC3)cc2)cc1 | inactive |  | 
7 | c1ccc(CNc2ccc(CNc3ncn[nH]3)cc2)cc1 | inactive | 13.8% | 
8 | Cc1nc2oc3ccc(F)cc3c(=O)c2cc1C(=O)O | inactive | 9.45% | 
9 | Cc1cccc(C(=O)Nc2c3c(nn2C(C)(C)C)CS(=O)(=O)C3)c1 | inactive |  | 
10 | O=C(NCc1ccccc1)/C(=C/c1ccc([N+](=O)[O-])cc1)NC(=O)c1ccco1 | inactive | -3.81% | 
11 | CC(C)C(=O)Nc1cccc(C(=O)Nc2ccc(S(=O)(=O)N3CCOCC3)cc2)c1 | 13 µM (active) | -1.62% | 
12 | COc1ccc(CNC(=O)[C@H](C)NC(=O)C2CCN(S(=O)(=O)c3ccc(C)cc3)CC2)cc1 | inactive | -4.43% | 
13 | O=C(c1ccco1)N1CCN(C(=O)C2CC2)CC1 | inactive | 3.46% | 
14 | CC(=O)c1cccc(NC(=O)C2=CC(c3cccs3)=NS(=O)(=O)N2C)c1 | inactive |  | 
15 | O=C(c1ccc(=O)[nH]c1)N1CCN(S(=O)(=O)c2ccc3ccccc3c2)CC1 | inactive | -9.74% | 
16 | Cc1ccc(S(=O)(=O)N(CC(=O)NCCSc2ccccn2)c2cc(C)cc(C)c2)cc1 | inactive | -8.96% | 
17 | COc1ccccc1/C=C/C(=O)NCc1cccnc1 | inactive | -13.8% | 
18 | NC(=O)C1CCN(C(=O)CSc2nc3ccccc3o2)CC1 | inactive |  | 
19 | CN(C)C(=O)c1c2c(nc3ccccc13)CCCC2 | inactive | 1.75% | 
20 | CC(=O)C1=C(O)C(=O)N(CCN2CCOCC2)C1c1ccccc1 (stereo unspecified) | 20.6 µM (active) | 1.7% | 
21 | Cn1cnc2cc(OC(=O)c3ccccc3)ccc21 | inactive | 19.2% | 

Row | Structure (SMILES) | Potency | cell number change | lipid storage change, negative = inhibition
22 | CC(=O)Nc1ccc(NC(=O)CNC(=O)c2sc3ccccc3c2Cl)cc1 | inactive | 0.461% | 
23 | Cc1cc(-c2csc(N)n2)c(C)n1CCc1ccccc1 | inactive | -18.9% | 
24 | CC(C)CCNC(=O)C1CCCN1C(=O)NC1CCCCC1 (stereo unspecified) | inactive | -5.55% | 
25 | CC(=O)Nc1ccc(SCC(=O)c2ccc(Br)s2)cc1 | inactive | 5.88% | 
26 | O=C(N/N=C/c1ccco1)c1cc(-c2cccc3ccccc23)n[nH]1 | inactive | -16.1% | 
27 | CC(=O)Nc1ccc(NC(=O)Cn2c(=O)n(-c3ccc(C)cc3)c(=O)c3oc4ccccc4c32)cc1 | inactive | -4.98% | 
28 | Cc1cc(-n2c(C)cc(C(=O)COc3ccc([N+](=O)[O-])cc3)c2C)no1 |  | -1.97% | -9.66% [at 9.22 µM] (inactive)
29 | Cc1cc(C(=O)CN2C(=O)C(=O)N(Cc3ccccc3)C2=O)c(C)n1Cc1ccc(F)cc1 | inactive | -8.57% | 
30 | COc1cc2c(cc1OC)C(c1ccc(O)cc1)NCC2 (stereo unspecified) | inactive | -6.35% | 
31 | Cc1ccc(S(=O)(=O)NCc2ccccc2)cc1C(=O)N(C)CC(=O)Nc1c(Cl)cccc1Cl | inactive |  | 
32 | Cn1cc(S(=O)(=O)N2CCOCC2)cc1C(=O)Nc1cccc(Cl)c1 | 7.31 µM (active) | -6.63% | 
33 | O=C(NCCOc1nc(N2CCOCC2)nc(N2CCOCC2)n1)Nc1ccccc1 | inactive | -14.8% | 
34 | Cc1ccsc1C(=O)OCC(=O)NC1CCCC1 | 0.517 µM (active) | -11% | 
35 | COc1ccc(CCNC(=O)c2ccco2)cc1OC | inactive | 10.7% | 
36 | COCCn1c(=O)[nH]c2cc(C(=O)NCCN3CCN(c4ccccc4F)CC3)ccc2c1=O | inactive | -8.35% | 
37 | Cc1ccc(SCc2ccc(C(=O)NCc3cccnc3)cc2)cc1 | inactive | 5.01% | 
38 | CCOc1ccc(S(=O)(=O)N2CCC(C(=O)N3CCc4ccccc4C3)CC2)cc1 | 7.31 µM (active) | -23.3% | 
39 | C/C(=C\c1ccco1)C1Nc2cccc3cccc(c23)N1 | 18.4 µM (active) | -14.8% | 
40 | CCOC(=O)N1CCN(C(=O)CSc2nc(=O)n3cc(C)ccc3n2)CC1 | inactive |  | 
41 | CCN(CC)CCCn1c(=S)[nH]c2cc(C(=O)OC)ccc2c1=O | 3.66 µM (active) | 12.4% | 
42 | COc1ccc(OC)c(N=CC2=C(O)CC(C)(C)CC2=O)c1 | inactive | 25.1% | 

Row | Structure (SMILES) | Potency | cell number change | lipid storage change, negative = inhibition
43 | CCCC(=O)CN1C(=O)C2(OCCO2)c2ccccc21 | inactive | -15.8% | 
44 | Cc1noc(C)c1COc1ccc(C(=O)NNC(=O)c2ccccc2)cc1 | inactive | 2.9% | 
45 | O=C(Nc1cccc(-n2cnnn2)c1)c1cccs1 | inactive | -3.63% | 
46 | Cc1ccccc1NS(=O)(=O)c1cc2c3c(c1)C(C)C(=O)N3CCC2 (stereo unspecified) | inactive |  | 
47 | O=[N+]([O-])c1cccc(/C=N/Nc2nc(NCc3ccccc3)nc(N3CCOCC3)n2)c1O | inactive | 0.539% | 
48 | O=C(NC1CCCCC1)C1Cc2ccccc2CN1S(=O)(=O)c1ccc(F)cc1 (stereo unspecified) | inactive | -3.73% | 
49 | CCCN1C(=O)S/C(=C\c2ccc(N3CCOCC3)cc2C)C1=O | inactive | -13.4% | 
50 | O=C1CN(c2nc(-c3cccs3)nc3sc4c(c23)CCCC4)CCN1 | 1.64 µM (active) | -27.1% | 
51 | COc1ccc([C@H]2CC(=O)C=C(c3ccc(C)c(F)c3)C2)cc1 | inactive | -9.27% | 
52 | COc1ccc(CNC(=O)c2cc(=O)c3cc(C)c(C)cc3o2)cc1 | inactive | 22.5% | 
53 | CCOC(=O)c1c(NC(=O)c2cccnc2)sc(C(C)=O)c1C | inactive | 5.18% | 
54 | CC(=O)N(C(C)=O)c1nc(-c2ccccc2)cn1/N=C/c1ccccc1 | 1.64 µM (active) | -51.6% | 
55 | O=C(COc1ccc(S(=O)(=O)Nc2ccccc2)cc1)NCc1cccnc1 | inactive | -1.79% | 
56 | COc1ccc(CC(=O)NC2CCN(Cc3nnnn3C(C)(C)C)CC2)cc1OC | 2.59 µM (active) | -1.5% | 
57 | COc1cccc(CNC(=O)CCCn2ncn3c(cc4occc43)c2=O)c1 | inactive | -2.59% | 
58 | CNc1ccccc1C(C)(C)c1cc(-c2cccc(Br)c2)no1 | 1.46 µM (active) | -5.11% | 
59 | N#Cc1ccccc1OCC(=O)Nc1ccc2c(c1)OCCCO2 | inactive | 0.833% | 
60 | O=C(Nc1ccccc1N1CCN(C(=O)c2ccccc2)CC1)c1ccc([N+](=O)[O-])o1 | 8.2 µM (active) | 11.7% | 
61 | CCOC(=O)C1CCN(S(=O)(=O)c2ccc(OC)c(OC)c2)CC1 | inactive |  | 
62 | CCN(CC)CCCN1C(=O)C2C(C(=O)Nc3ccc(C(C)C)cc3)C3C=CC2(O3)C1C(=O)NC1CCCCC1 (stereo unspecified) | 16.4 µM (active) | 8.06% | 
